What all share (assay): DAPPL (digital affinity profiling via proximity ligation, sequencing); 10 mM Tris-HCl pH 7.5, 50 mM NaCl, 1 mM DTT, 4% glycerol, room temperature, 30 min; GST-TFs on glutathione beads, 16-mer random dsDNA library, 0.1% formaldehyde crosslink after washing; high values mean tight binding
Test [1] concerns the target T1, FLI1 (Homo sapiens, UniProt Q01543 1-452).
T1 sequence: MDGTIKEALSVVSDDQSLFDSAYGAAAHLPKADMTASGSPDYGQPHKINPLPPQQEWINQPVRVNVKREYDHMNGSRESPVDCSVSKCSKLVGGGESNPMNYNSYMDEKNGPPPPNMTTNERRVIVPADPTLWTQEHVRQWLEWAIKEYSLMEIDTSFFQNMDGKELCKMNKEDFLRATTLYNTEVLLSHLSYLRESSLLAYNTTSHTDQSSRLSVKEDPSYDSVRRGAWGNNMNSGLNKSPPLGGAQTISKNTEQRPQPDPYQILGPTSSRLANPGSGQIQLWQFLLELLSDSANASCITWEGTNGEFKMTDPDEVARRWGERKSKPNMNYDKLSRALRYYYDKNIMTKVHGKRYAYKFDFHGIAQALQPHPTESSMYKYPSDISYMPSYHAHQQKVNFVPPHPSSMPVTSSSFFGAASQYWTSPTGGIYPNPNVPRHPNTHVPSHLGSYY
Particulars: protein: recombinant; tags: N-terminal GST; dsDNA, one strand shown. The method, boiled down:
(§1)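 Pools were built from human transcription factors expressed in yeast as GST fusions, captured on glutathione beads and DNA-barcoded, along with a tag-only sample. Incubation with 200 nmole of a 16-mer random double-stranded DNA library lasted 30 min at room temperature in Tris/NaCl/DTT/glycerol buffer, and was followed by washing, 0.1% formaldehyde crosslinking, proximity ligation, PCR amplification and Illumina NextSeq500 sequencing. Binding signal is the quotient of each hexamer's read frequency for a factor and its frequency for the tag-only sample.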

Test [2] addresses T2, ELK1 (Homo sapiens, UniProt P19419 1-428).
T2 sequence: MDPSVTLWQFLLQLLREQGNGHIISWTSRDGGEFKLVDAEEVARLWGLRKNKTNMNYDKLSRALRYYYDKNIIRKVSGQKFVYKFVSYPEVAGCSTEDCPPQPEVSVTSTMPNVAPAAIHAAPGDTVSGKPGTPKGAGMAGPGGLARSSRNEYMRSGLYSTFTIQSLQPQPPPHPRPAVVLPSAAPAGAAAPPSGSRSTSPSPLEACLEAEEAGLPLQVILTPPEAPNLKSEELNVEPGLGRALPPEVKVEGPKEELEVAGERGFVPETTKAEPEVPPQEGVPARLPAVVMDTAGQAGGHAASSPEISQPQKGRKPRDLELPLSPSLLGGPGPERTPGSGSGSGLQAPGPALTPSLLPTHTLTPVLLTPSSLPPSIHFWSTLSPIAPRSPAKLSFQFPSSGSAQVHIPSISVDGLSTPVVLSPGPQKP
Particulars: protein: recombinant; tags: N-terminal GST; dsDNA, one strand shown. The method, boiled down: as §1

Test [3] has as its target T3, GABPA (Homo sapiens, UniProt Q06546 1-454).
T3 sequence: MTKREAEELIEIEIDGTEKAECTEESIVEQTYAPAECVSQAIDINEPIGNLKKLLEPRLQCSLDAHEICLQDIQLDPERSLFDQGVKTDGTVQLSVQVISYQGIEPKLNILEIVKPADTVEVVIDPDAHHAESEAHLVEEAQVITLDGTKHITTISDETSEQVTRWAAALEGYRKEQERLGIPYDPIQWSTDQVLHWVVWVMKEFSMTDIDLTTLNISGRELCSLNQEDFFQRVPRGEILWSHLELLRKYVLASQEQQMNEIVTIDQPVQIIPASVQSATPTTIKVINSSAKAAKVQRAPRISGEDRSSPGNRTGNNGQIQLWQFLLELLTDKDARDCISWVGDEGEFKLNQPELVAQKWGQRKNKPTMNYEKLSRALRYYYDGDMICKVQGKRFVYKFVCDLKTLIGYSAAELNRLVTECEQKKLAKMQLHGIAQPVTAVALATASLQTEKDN
Particulars: protein: recombinant; tags: N-terminal GST; dsDNA, one strand shown. The method, boiled down:
as §1

In test [4] the target is T4, ERG (Homo sapiens, UniProt P11308 1-479).
T4 sequence: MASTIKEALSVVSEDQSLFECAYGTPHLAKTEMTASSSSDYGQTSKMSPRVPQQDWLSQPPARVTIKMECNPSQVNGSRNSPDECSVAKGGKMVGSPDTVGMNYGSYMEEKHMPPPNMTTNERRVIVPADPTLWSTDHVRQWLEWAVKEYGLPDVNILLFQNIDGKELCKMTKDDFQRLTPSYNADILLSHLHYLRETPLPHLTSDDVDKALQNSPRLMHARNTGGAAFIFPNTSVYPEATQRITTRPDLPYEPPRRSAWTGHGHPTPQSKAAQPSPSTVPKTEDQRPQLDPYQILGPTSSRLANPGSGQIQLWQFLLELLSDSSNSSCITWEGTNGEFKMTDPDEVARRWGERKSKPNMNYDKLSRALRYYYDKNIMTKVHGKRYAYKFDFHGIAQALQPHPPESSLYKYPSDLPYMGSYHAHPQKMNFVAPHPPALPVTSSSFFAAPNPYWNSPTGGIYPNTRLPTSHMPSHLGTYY
Particulars: protein: recombinant; tags: N-terminal GST; dsDNA, one strand shown. The method, boiled down: as §1

Test [5] addresses ELF1 (Homo sapiens, UniProt P32519 1-619). Particulars: protein: recombinant; tags: N-terminal GST; dsDNA, one strand shown. The method, boiled down: as §1
Test [6] addresses T5, EHF (Homo sapiens, UniProt Q9NZC4 1-300).
T5 sequence: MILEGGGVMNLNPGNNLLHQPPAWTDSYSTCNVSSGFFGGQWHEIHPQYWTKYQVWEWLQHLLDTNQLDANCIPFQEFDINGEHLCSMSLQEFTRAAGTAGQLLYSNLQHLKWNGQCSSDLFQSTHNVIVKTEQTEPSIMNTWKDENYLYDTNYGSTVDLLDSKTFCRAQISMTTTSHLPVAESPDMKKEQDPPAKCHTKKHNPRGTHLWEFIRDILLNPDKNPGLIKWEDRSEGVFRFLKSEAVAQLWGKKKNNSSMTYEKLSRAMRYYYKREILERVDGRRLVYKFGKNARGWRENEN
The conditions noted are these: protein: recombinant; tags: N-terminal GST; dsDNA, one strand shown. The method, boiled down:
as §1

In test [7] the target is SPI1 (Homo sapiens, UniProt P17947 1-270). Particulars: protein: recombinant; tags: N-terminal GST; dsDNA, one strand shown. The method, boiled down:
as §1

The target in test [8] is SPIB (Homo sapiens, UniProt Q01892 1-262). The conditions noted are these: protein: recombinant; tags: N-terminal GST; dsDNA, one strand shown. The method, boiled down:
as §1

Test [9] addresses T6, ELK3 (Homo sapiens, UniProt P41970 1-407).
T6 sequence: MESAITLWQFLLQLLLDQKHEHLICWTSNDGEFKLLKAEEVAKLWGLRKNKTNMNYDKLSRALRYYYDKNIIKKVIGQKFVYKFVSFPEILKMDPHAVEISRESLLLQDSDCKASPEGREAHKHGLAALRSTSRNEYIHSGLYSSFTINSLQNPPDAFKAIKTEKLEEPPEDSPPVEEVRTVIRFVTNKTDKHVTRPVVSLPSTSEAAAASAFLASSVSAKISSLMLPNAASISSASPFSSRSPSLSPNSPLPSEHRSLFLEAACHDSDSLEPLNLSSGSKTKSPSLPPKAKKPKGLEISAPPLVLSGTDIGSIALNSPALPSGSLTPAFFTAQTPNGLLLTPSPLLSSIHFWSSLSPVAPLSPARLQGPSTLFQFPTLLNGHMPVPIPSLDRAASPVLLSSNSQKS
Particulars: protein: recombinant; tags: N-terminal GST; dsDNA, one strand shown. The method, boiled down:
as §1

For test [10], the target named is T7, FEV (Homo sapiens, UniProt Q99581 1-238).
T7 sequence: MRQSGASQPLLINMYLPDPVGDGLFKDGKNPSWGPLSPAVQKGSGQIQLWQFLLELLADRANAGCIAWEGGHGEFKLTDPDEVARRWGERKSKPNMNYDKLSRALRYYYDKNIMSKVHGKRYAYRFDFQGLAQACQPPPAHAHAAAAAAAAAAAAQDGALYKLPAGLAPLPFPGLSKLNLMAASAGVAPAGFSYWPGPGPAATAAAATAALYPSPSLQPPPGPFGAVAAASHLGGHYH
The conditions noted are these: protein: recombinant; tags: N-terminal GST; dsDNA, one strand shown. The method, boiled down:
as §1

In test [11] the target is ETV5 (Homo sapiens, UniProt P41161 1-510). The conditions noted are these: protein: recombinant; tags: N-terminal GST; dsDNA, one strand shown. The method, boiled down: as §1
ETV5, sequence (P41161 whole entry): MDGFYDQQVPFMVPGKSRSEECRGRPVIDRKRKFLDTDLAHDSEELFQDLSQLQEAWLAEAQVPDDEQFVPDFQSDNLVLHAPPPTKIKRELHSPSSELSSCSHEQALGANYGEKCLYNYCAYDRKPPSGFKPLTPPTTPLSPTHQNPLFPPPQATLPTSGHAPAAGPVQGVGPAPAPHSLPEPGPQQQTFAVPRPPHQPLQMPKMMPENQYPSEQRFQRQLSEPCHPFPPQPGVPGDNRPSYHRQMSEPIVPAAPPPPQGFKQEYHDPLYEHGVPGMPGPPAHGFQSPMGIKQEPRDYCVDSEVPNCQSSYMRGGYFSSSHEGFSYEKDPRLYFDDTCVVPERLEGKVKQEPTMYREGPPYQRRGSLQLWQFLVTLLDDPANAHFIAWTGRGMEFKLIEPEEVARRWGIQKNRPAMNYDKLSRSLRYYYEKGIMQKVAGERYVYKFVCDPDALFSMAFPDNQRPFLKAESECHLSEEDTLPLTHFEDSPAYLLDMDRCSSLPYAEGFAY
Test [12] has as its target HSF1 (Homo sapiens, UniProt Q00613 1-529). Particulars: protein: recombinant; tags: N-terminal GST; chain copies: 3; dsDNA, one strand shown. The method, boiled down:
as §1

The target of test [13] is T8, SPIC (Homo sapiens, UniProt Q8N5J4 1-248).
T8 sequence: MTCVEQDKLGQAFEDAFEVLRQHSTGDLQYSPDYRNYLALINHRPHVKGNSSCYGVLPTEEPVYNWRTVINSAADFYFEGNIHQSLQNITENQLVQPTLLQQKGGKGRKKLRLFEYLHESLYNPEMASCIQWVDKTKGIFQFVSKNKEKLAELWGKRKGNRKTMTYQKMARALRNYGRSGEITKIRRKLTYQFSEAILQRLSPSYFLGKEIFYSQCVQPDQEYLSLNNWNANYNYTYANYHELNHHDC
Particulars: protein: recombinant; tags: N-terminal GST; dsDNA, one strand shown. The method, boiled down:
as §1

Test [14] concerns the target ELF4 (Homo sapiens, UniProt Q99607 1-663). The conditions noted are these: protein: recombinant; tags: N-terminal GST; dsDNA, one strand shown. The method, boiled down:
as §1

In test [15] the target is T9, ELK4 (Homo sapiens, UniProt P28324-2 1-405).
T9 sequence: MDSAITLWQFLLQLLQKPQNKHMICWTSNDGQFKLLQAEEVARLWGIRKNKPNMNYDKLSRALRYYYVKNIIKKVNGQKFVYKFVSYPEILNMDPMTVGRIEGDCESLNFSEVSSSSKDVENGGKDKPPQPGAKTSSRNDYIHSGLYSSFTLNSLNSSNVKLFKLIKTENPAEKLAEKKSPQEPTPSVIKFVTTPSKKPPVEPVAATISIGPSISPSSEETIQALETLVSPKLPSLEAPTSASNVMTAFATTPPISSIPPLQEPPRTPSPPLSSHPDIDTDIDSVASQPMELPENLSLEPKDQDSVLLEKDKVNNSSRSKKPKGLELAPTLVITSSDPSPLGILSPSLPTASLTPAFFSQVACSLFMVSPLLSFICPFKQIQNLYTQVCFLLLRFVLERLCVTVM
The conditions noted are these: protein: recombinant; tags: N-terminal GST; dsDNA, one strand shown. The method, boiled down: as §1

Test [16] concerns the target T10, ETV2 (Homo sapiens, UniProt O00321 1-342).
T10 sequence: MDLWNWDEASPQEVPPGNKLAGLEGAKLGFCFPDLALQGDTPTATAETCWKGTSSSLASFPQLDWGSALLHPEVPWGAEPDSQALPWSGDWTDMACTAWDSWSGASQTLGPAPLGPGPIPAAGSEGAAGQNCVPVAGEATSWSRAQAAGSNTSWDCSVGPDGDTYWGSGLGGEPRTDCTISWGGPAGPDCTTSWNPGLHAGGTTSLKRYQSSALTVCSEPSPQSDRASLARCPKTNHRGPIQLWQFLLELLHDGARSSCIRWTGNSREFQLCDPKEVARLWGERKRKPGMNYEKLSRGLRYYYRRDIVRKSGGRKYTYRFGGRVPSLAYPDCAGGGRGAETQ
The conditions noted are these: protein: recombinant; tags: N-terminal GST; dsDNA, one strand shown. The method, boiled down:
as §1

Test [17] has as its target T11, ELF3 (Homo sapiens, UniProt P78545 1-371).
T11 sequence: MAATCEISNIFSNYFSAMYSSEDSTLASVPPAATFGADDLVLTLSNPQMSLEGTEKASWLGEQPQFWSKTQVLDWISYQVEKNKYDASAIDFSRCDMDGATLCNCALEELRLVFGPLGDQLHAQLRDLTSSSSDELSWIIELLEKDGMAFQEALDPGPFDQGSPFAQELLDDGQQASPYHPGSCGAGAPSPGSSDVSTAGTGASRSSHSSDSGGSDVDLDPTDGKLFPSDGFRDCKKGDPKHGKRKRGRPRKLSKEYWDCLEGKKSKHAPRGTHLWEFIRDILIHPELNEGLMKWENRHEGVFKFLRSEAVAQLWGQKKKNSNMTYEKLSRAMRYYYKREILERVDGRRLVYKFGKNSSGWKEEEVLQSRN
The conditions noted are these: protein: recombinant; tags: N-terminal GST; dsDNA, one strand shown. The method, boiled down: as §1

Test [18] addresses CRX (Homo sapiens, UniProt O43186 1-299). The conditions noted are these: protein: recombinant; tags: N-terminal GST; dsDNA, one strand shown. The method, boiled down: as §1
Test [19] concerns the target ETV1 (Homo sapiens, UniProt P50549 1-477). Particulars: protein: recombinant; tags: N-terminal GST; dsDNA, one strand shown. The method, boiled down:
as §1

ELF1, sequence (P32519 whole entry): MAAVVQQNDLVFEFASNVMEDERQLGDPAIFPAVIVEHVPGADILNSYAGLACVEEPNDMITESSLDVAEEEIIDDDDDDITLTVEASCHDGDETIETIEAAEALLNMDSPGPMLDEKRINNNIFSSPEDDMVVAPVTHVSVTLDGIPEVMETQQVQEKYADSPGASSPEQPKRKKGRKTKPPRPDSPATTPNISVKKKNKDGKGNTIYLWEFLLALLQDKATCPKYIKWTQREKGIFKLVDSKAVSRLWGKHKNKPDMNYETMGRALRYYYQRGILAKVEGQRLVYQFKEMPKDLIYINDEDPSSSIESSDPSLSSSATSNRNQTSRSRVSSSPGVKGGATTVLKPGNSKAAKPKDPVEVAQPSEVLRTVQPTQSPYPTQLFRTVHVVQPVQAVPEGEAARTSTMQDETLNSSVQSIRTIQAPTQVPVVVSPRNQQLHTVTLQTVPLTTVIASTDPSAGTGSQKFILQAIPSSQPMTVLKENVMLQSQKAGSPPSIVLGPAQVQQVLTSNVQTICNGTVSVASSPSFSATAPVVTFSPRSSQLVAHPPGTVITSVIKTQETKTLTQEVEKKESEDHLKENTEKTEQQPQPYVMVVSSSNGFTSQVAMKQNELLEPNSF
CRX, sequence (O43186 whole entry): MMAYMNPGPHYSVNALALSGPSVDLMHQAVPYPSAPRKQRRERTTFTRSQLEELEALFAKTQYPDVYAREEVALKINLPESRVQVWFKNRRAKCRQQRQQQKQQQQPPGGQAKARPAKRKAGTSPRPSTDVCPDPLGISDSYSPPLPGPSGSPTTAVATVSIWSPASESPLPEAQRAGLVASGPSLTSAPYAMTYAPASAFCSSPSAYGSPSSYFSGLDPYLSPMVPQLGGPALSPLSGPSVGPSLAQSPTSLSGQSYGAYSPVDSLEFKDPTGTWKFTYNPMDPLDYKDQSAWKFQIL
ETV1, sequence (P50549 whole entry): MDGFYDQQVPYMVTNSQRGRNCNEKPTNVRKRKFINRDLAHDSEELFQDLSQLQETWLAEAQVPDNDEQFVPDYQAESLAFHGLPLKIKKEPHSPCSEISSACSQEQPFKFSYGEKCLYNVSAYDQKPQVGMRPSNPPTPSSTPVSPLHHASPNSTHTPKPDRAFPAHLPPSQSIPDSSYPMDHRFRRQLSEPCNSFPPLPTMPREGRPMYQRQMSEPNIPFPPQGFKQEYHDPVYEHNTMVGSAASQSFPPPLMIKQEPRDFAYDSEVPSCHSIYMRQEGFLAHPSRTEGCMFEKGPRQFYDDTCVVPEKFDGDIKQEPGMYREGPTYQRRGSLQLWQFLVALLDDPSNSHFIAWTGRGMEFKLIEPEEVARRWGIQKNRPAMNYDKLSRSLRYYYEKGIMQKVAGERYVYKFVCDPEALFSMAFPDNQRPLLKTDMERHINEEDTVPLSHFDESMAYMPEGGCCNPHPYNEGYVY
ELF4, sequence (Q99607 whole entry): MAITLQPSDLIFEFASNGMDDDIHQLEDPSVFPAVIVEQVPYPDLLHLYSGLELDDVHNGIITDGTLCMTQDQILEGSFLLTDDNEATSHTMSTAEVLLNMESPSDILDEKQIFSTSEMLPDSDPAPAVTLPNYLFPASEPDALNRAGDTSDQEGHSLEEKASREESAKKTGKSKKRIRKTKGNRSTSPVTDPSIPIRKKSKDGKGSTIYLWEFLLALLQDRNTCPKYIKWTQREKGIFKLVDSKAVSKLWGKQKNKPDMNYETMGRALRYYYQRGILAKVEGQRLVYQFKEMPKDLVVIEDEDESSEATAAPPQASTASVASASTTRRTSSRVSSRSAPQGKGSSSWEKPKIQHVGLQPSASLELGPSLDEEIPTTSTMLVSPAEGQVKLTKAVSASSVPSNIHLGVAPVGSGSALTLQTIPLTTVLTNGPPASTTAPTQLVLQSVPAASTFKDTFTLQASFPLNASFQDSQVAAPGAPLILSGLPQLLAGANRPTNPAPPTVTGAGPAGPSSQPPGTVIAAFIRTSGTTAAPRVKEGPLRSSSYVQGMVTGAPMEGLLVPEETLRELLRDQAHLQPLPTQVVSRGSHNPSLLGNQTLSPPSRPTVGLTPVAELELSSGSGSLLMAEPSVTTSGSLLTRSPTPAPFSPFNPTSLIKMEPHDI
SPIB, sequence (Q01892 whole entry): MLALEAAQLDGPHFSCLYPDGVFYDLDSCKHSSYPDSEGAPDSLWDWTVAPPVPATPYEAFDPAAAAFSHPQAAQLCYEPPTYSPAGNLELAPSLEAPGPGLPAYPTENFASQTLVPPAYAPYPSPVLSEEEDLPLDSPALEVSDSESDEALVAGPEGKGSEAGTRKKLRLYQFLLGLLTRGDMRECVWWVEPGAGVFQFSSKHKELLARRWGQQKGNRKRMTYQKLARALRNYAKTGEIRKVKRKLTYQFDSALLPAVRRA
HSF1, sequence (Q00613 whole entry): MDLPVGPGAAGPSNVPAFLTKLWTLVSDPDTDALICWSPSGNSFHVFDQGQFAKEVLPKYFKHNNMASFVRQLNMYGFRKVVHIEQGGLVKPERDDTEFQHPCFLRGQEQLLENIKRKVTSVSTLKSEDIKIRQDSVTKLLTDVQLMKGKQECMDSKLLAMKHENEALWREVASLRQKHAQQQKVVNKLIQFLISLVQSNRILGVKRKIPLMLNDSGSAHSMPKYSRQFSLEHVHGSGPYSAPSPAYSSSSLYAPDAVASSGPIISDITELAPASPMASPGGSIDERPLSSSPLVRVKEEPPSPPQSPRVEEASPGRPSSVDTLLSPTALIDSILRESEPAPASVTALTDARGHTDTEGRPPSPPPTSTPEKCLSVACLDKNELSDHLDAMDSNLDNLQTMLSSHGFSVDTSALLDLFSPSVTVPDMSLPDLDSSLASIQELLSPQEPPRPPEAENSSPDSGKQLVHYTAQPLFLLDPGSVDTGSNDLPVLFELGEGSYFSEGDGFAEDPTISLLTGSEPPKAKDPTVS

With AAATTC, the binding signal in [1] was 1.31 fold enrichment (6-mer frequency, TF over GST control); in test [2] it was 1.31 fold enrichment (6-mer frequency, TF over GST control); in test [3] it was 1.4 fold enrichment (6-mer frequency, TF over GST control); in [4], 1.24 fold enrichment (6-mer frequency, TF over GST control); in test [5], 1.31 fold enrichment (6-mer frequency, TF over GST control); in [6] it was 1.32 fold enrichment (6-mer frequency, TF over GST control). Besides, the binding signal was 1.26 fold enrichment (6-mer frequency, TF over GST control) in test [7]; 1.33 fold enrichment (6-mer frequency, TF over GST control) in test [8]; 1.42 fold enrichment (6-mer frequency, TF over GST control) in [9]; 1.26 fold enrichment (6-mer frequency, TF over GST control) in test [10]; 1.38 fold enrichment (6-mer frequency, TF over GST control) in test [11]; 1.95 fold enrichment (6-mer frequency, TF over GST control) in [12]. The binding signal is 1.34 fold enrichment (6-mer frequency, TF over GST control) in test [13]; 1.32 fold enrichment (6-mer frequency, TF over GST control) in [14]; 1.15 fold enrichment (6-mer frequency, TF over GST control) in [15]; 1.26 fold enrichment (6-mer frequency, TF over GST control) in [16]; 1.35 fold enrichment (6-mer frequency, TF over GST control) in test [17]; 1.51 fold enrichment (6-mer frequency, TF over GST control) in test [18]. For the same sequence, the binding signal in test [19] was 1.3 fold enrichment (6-mer frequency, TF over GST control).

The record behind these values is paper PMC7862700, “An all-to-all approach to the identification of sequence-specific readers for epigenetic DNA modifications on cytosine”.
